Source: the supplement of paper PMC7411640
Structures can show the parent of a compound that is named as a salt.

What follows are molecules tested on MDA-MB-468 (assay: phospho-S6 immunofluorescence (DAPI-normalised), per-plate z-score; higher = higher phospho-S6 signal (less pathway suppression)). Conditions: co-treatment: GDC0941 450 nM; 24 h.
Method: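 GPCR-targeted compound library (MedChemExpress HY-L006) tested on MDA-MB-468 PTEN-null TNBC cells in 384-well plates at 0.1, 1 or 10 uM, combined with vehicle, GDC0941 450 nM or lapatinib 1 uM, for 24 h. Phospho-S6 (S240/244) immunofluorescence normalised to DAPI and expressed as a per-plate z-score; values are the mean of biological triplicates.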
In the case of `COc1cc2c(cc1OC)-c1cc3ccc4c(c3c[n+]1CC2)OCO4` [Epiberberine (chloride)] (compound 10 µM), the “phospho-S6 immunofluorescence (z-score)” value is reported as -0.39.
`CCOc1cc(N)c(Cl)cc1C(=O)NCC1CN(Cc2ccc(F)cc2)CCO1` (configuration not stated) [Mosapride (citrate)] (compound 10 µM) was tested, and the “phospho-S6 immunofluorescence (z-score)” value was 0.76.
For `CCNC(=O)[C@@H]1CCCN1C(=O)[C@H](CCCNC(=N)N)NC(=O)[C@H](CC(C)C)NC(=O)[C@@H](CC(C)C)NC(=O)[C@H](Cc1ccc(O)cc1)NC(=O)[C@H](CO)NC(=O)[C@H](Cc1c[nH]c2ccccc12)NC(=O)[C@H](Cc1c[nH]cn1)NC(=O)[C@@H]1CCC(=O)N1` [Leuprolide (Acetate)] (compound 10 µM), the “phospho-S6 immunofluorescence (z-score)” value was 0.41.
For `NC(=O)NC1NC(=O)NC1=O` (configuration not stated) [Allantoin] (compound 10 µM), the “phospho-S6 immunofluorescence (z-score)” value was 0.67.
`CCN(CC)CCNC(=O)c1cc(Cl)c(N)cc1OC` [Metoclopramide] (compound 10 µM) was tested, and the “phospho-S6 immunofluorescence (z-score)” value was -0.3.
`CN(C)CCOC(C)(c1ccccc1)c1ccc(Cl)cc1` (configuration not stated) [Chlorphenoxamine] (compound 10 µM) was tested, and the “phospho-S6 immunofluorescence (z-score)” value was -4.26.
With `C[C@H](N)[C@H](O)c1cccc(O)c1` [Metaraminol (tartrate)] (compound 10 µM) the “phospho-S6 immunofluorescence (z-score)” value was 0.64.
In the case of `O=c1ccc2ccc(OCCCCN3CCN(c4cccc5sccc45)CC3)cc2[nH]1` [Brexpiprazole] (compound 10 µM), the “phospho-S6 immunofluorescence (z-score)” value is reported as -5.22.
With `N=C(N)NCCCCN` [Agmatine (sulfate)] (compound 10 µM) the “phospho-S6 immunofluorescence (z-score)” value was 0.88.
In the case of `NC(N)=Nc1nc(CSCC/C(N)=N/S(N)(=O)=O)cs1` [Famotidine] (compound 10 µM), the “phospho-S6 immunofluorescence (z-score)” value is reported as -1.24.
In the case of `CN(C)CCOC(c1ccccc1)c1ccccc1` [Diphenhydramine (hydrochloride)] (compound 10 µM), the “phospho-S6 immunofluorescence (z-score)” value is reported as -0.32.
For `O=C(O)CC1CCC2(CC1)CCN(c1cc(OC(F)(F)F)ccc1Cl)CC2` (compound 10 µM), the “phospho-S6 immunofluorescence (z-score)” value was 0.09.
In the case of `CCCCC[C@H](O)/C=C/[C@H]1[C@H](O)CC(=O)[C@@H]1CCCCCCC(=O)O` [Prostaglandin E1] (compound 10 µM), the “phospho-S6 immunofluorescence (z-score)” value is reported as -0.04.
With `CN1N=C2CCN(C(=O)[C@@H](COCc3ccccc3)NC(=O)C(C)(C)N)C[C@@]2(Cc2ccccc2)C1=O` [Capromorelin (Tartrate)] (compound 10 µM) the “phospho-S6 immunofluorescence (z-score)” value was -0.05.
In the case of `C[C@](N)(Cc1ccc(O)c(O)c1)C(=O)O` (compound 10 µM), the “phospho-S6 immunofluorescence (z-score)” value is reported as -0.58.
In the case of `CCc1nc2c(C)nc(C)cc2n1-c1ccc(CCNC(=O)NS(=O)(=O)c2ccc(C)cc2)cc1` [Grapiprant] (compound 10 µM), the “phospho-S6 immunofluorescence (z-score)” value is reported as -0.05.
`Cc1cc(C(C)(C)C)cc(C)c1CC1=NCCN1` [Xylometazoline (hydrochloride)] (compound 10 µM) was tested, and the “phospho-S6 immunofluorescence (z-score)” value was 0.43.
For `COc1ccccc1Oc1c(NS(=O)(=O)c2ccc(C(C)(C)C)cc2)nc(-c2ncccn2)nc1OCCO` [Bosentan] (compound 10 µM), the “phospho-S6 immunofluorescence (z-score)” value was 0.53.
For `COc1ccc(CCN2CCN(CCCc3ccccc3)CC2)cc1OC` [SA4503 (dihydrochloride)] (compound 10 µM), the “phospho-S6 immunofluorescence (z-score)” value was 0.13.
`CCN(CC)CCCC(C)Nc1nc(C)cc(Nc2ccc3nc(C)cc(N)c3c2)n1` (configuration not stated) (compound 10 µM) was tested, and the “phospho-S6 immunofluorescence (z-score)” value was 0.95.
With `COCCCN1CCC(NC(=O)c2cc(Cl)c(N)c3c2OCC3)CC1` [Prucalopride] (compound 10 µM) the “phospho-S6 immunofluorescence (z-score)” value was 0.54.
In the case of `O=C1CCC(c2ccccc2)(C2CCN(Cc3ccccc3)CC2)C(=O)N1` (configuration not stated) [Benzetimide (hydrochloride)] (compound 10 µM), the “phospho-S6 immunofluorescence (z-score)” value is reported as 0.5.
`c1ccc(NCc2ccc(CNc3ccccn3)cc2)nc1` (compound 10 µM) was tested, and the “phospho-S6 immunofluorescence (z-score)” value was 0.88.
With `Cc1nc2n(c(=O)c1CCN1CCC(c3noc4cc(F)ccc34)CC1)CCCC2O` (configuration not stated) [Paliperidone] (compound 10 µM) the “phospho-S6 immunofluorescence (z-score)” value was 0.37.
`CC(C)OC(=O)N1CCC(Oc2ncnc3c2cnn3-c2ccc(S(C)(=O)=O)cc2F)CC1` (compound 10 µM) was tested, and the “phospho-S6 immunofluorescence (z-score)” value was -0.32.
With `CC(NCCc1ccc(O)cc1)C(O)c1ccc(O)cc1` (configuration not stated) [Ritodrine (hydrochloride)] (compound 10 µM) the “phospho-S6 immunofluorescence (z-score)” value was -0.01.
In the case of `Cc1ccc(C(=O)Nc2ccc(S(=O)(=O)O)c3cc(S(=O)(=O)O)cc(S(=O)(=O)O)c23)cc1NC(=O)c1cccc(NC(=O)Nc2cccc(C(=O)Nc3cc(C(=O)Nc4ccc(S(=O)(=O)O)c5cc(S(=O)(=O)O)cc(S(=O)(=O)O)c45)ccc3C)c2)c1` [Suramin (sodium salt)] (compound 10 µM), the “phospho-S6 immunofluorescence (z-score)” value is reported as 0.54.
